Measurements from PubChem BioAssay (NCI).
About 83,000 compounds went through this panel and 20% of them were active in at least one assay; those are over-represented in the sample as a whole.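 Growth was measured after 48 h exposure to one concentration of compound in 96-well plates. Values under 10 count as active.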 A number with no mark means an inactive call. The source made the active and inactive calls.

The compounds below were run on NCI/ADR-RES ovarian (assay: NCI-60 one-dose screen, 48 h (100 = growth as untreated, 0 = no growth, -100 = all killed)). Settings: 10 µM unless noted.
Experimental: Growth inhibition of the NCI/ADR-RES human […] tumor cell line is measured as a screen for anti-cancer activity. Cells are grown in 96 well plates and exposed to the test compound for 48 hours. Compounds are tested at a single concentration, which is 10^-5 M for most compounds. The reported endpoint is percent growth (GI% or GIPRCNT), where numbers from 0 - 100% represent growth inhibition, and numbers from -100% - 0 represent cell death. For example, a value of 40 represents 60% growth inhibition. A value of 0 means no net growth occurred over the course of the experiment. A value of -40 indicates 40% of cells at the beginning of the experiment died by the end of the experiment. A value of -100 means all cells are dead at the end of the experiment.
NCI-60 Human Tumor Cell Lines Screen was performed using the standard one-dose NCI protocol, which is described in more detail at https://dtp.cancer.gov/discovery_development/nci-60/default.htm.
Compounds with GIPRCNT values below 10 were considered active. Activity score was based on GIPRCNT using the following formula: […]
Score is 0 for GIPRCNT values of 100 or above, 50 for GIPRCNT values of 0, and 100 for GIPRCNT values of -100.
`CCN1CCN(Cc2cn(-c3ccc(S(N)(=O)=O)cc3)nn2)CC1` showed a growth of 111%. With `CC(O)c1cc2ccccc2c(=O)o1` (stereo not given) the growth was 101%. For `Cc1ccc(NC(=S)NNC(=S)Nc2ccc(C)cc2)cc1`, the growth was 104%. With `Cc1cc(-c2ccc(Cl)cc2)n(Cc2nnc(SCC(=O)Nc3ccc(S(N)(=O)=O)cc3)n2-c2ccc([N+](=O)[O-])cc2)n1` the growth was 84.3%. `COc1cc(OC)c(S(N)(=O)=O)cc1C(=O)/C=C/c1ccc(Cl)cc1` showed a growth of 20%. `O=C(c1ccc(O)c(C(=O)N2Cc3ccc(OCCC[P+](c4ccccc4)(c4ccccc4)c4ccccc4)cc3C2)c1)N1Cc2cccc(F)c2C1` gave a growth of 108%. For `COC(=O)C[Se]C(=O)Cc1c(C)n(C(=O)c2ccc(Cl)cc2)c2ccc(OC)cc12`, the growth was 9.78% (active). With `Cc1ccc(S(=O)(=O)N(CC[C@@H]2C[C@H]2c2cc3ccccc3o2)S(=O)(=O)c2ccc(C)cc2)cc1` the growth was 94%. With `CCCCCc1ccc(S(=O)(=O)Nc2cccc(-c3csc(NC(=O)CNCCN(C)C)n3)c2)cc1` the growth was 73.1%. With `Cn1ccnc1C(=O)/C=C/c1ccc(CNC(=O)c2ccc(S(F)(F)(F)(F)F)cc2)cc1` the growth was 12.2%. Compound `CCNC(=O)Oc1ccc(/C(=C(/C)c2ccccc2)c2ccc(OCCN3CCCCCC3)cc2)cc1` has a growth of 24.4%. `Cn1ccnc1C(=O)/C=C/c1ccc(NC(=O)c2c(F)c(F)c(F)c(F)c2F)cc1` was tested, and the growth was 108%. For `CC(Nc1c(C#N)cnc2ccc(-c3cnc(N)nc3)cc12)c1ccccc1` (stereo not given), the growth was 19.3%. Work on `CNC(=O)c1cc(Oc2ccc3nc(NC(=O)c4ccc(N5CCOCC5)c(C(F)(F)F)c4)sc3c2)ccn1` yielded a growth of 70%. `Cc1ccc2c(c1)C13C(=C2Br)CCCN1C(=O)c1ccccc13` (stereo not given) was tested, and the growth was 88.4%. With `C#C[C@]1(O)CC[C@H]2[C@@H]3CC=C4c5sc(-c6ccc7c(c6)OCO7)nc5CC[C@]4(C)[C@H]3CC[C@@]21C` the growth was 39.2%. Work on `CC(=O)N1N=C(c2cccc(-n3cccc3)c2)CC1c1cccc(F)c1` (stereo not given) yielded a growth of 95.9%. `N#Cc1cnc2ccc(-c3cnc(N)nc3)cc2c1N1CCc2cc(F)c(Cl)cc21` was tested, and the growth was 6.22% (active). `C#CCn1cccc1CNc1ccc(OC)cc1` was tested, and the growth was -53.1% (active). With `COc1cc2oc(-c3cccc(N)c3)cc(=O)c2c(OC)c1OC` the growth was 106%. For `C=C(C=O)[C@@H]1CC[C@]2(COC(C)=O)CC[C@]3(C)C(CC[C@@H]4[C@@]5(C)CC[C@H](OC(C)=O)C(C)(C)[C@@H]5CC[C@]43C)[C@@H]12` (stereo not given in full), the growth was 1.48% (active). `COc1ccc2c(c1)c(CC(=O)[Se]CC#N)c(C)n2C(=O)c1ccc(Cl)cc1` was tested, and the growth was -13.8% (active). `COc1cc(-c2nc3sccn3c2-c2ccnc(S(C)(=O)=O)n2)ccc1F` was tested, and the growth was 95.7%. `O=S(=O)(NC1c2ccccc2C[C@H]1O)c1ccc(Cl)cc1Cl` (stereo not given in full) gave a growth of 99.5%. Compound `CCO/C=N/C1=C(C#N)C(c2ccc(Cl)cc2)c2sc3c(CC)cccc3c2O1` (stereo not given) has a growth of 14.9%. `CCCCc1nc(/C=N/Nc2nc(Nc3ccccc3)nc(Nc3ccc(S(N)(=O)=O)cc3)n2)c(Cl)[nH]1` showed a growth of 108%. Work on `O=C(NNc1nc2cc(F)c(F)cc2n2c(CN3CC4CNCC4C3)ccc12)c1ncccn1` (stereo not given) yielded a growth of 62.3%. `O=C(CSc1nnc(-c2ccc3nc(-c4ccccc4)[nH]c3c2)o1)Nc1ccc(C(=O)/C=C/c2ccccc2)cc1` showed a growth of 105%. `O=S(=O)(NCCCNc1nccc(-c2[nH]c(-c3ccccc3)nc2-c2ccc(Cl)c(O)c2)n1)c1cccc2ccccc12` gave a growth of 34.6%. `COc1cc(OC)cc(C(=O)Nc2cccc(C#Cc3cccc4[nH]nc(N)c34)c2)c1` showed a growth of 34.2%. Work on `O=C1[C@H]2Cc3c([nH]c4ccccc34)[C@@H](c3c(Cl)cccc3Cl)N2C(=O)CN1C1CCN(CC2CCCCC2)CC1` yielded a growth of 91.8%. For `O=C1CC(=O)N2CSCN(C(c3ccccc3)c3nc4ncncc4[nH]3)C2=N1` (stereo not given), the growth was 99.3%. `ClC(Cl)c1nc(-c2ccco2)n2nc(-c3ccccc3)cc2n1` was tested, and the growth was 4.02% (active). Work on `CC(=O)C1=C(C)NC(NN)=NC1c1cccc(Cl)c1` (stereo not given) yielded a growth of 107%. Work on `COC(=O)c1[nH]nc2c1C1(C(=O)N(C)c3ccccc31)C(C#N)=C(N)O2` (stereo not given) yielded a growth of 99.7%. For `CN(Cc1ccccc1)S(=O)(=O)/N=C1\NC(=O)NC1=C(Cl)Cl`, the growth was 81.5%. `CS(=O)(=O)c1ccc(-n2cc(/C=N/O)c(-c3ccccc3)n2)cc1` gave a growth of 84.4%. Compound `c1ccc(C(c2nc3ncncc3[nH]2)N2CSc3nc4ccccc4n3C2)cc1` (stereo not given) has a growth of 104%. For `C#Cc1nc(/C=C/C(=O)c2nccn2C)cs1`, the growth was -26.1% (active). Compound `Cc1ccc(-c2cc3nc(C(Cl)Cl)nc(C)n3n2)cc1` has a growth of 110%.
